{"source": "PubChem BioAssay AID687001", "about": "(Broad Institute, 2013)", "note": "Potency and affinity values are given separately. Activity calls are given as the source filed them.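 How the source made its calls: active means signal-lowering compounds whose fitted half-maximal concentration is at or below twice the top tested dose in every run; inconclusive means runs disagree, flat 30 to 70% inhibition, or poor curve fit; inactive means the rest.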", "data": [{"biological_target": "Protein S100-A4 (Homo sapiens) (UniProt P26447)", "sequence (P26447 whole entry, looked up)": "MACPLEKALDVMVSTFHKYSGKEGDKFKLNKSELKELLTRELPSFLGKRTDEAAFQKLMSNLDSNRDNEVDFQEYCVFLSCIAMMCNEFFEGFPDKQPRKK", "assay": "S100A4-myosin IIA binding inhibitor potency, dose response, biochemical, fluorescence polarization, cherry-picked hits (AID 687001);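 further: 0% = DMSO neutral control wells and -100% = TFP positive control wells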", "conditions": "FP, S100A4/TAMRA-myosin IIA peptide binding; series mostly up to 11 µM; activity change, negative = inhibition: at the top concentration", "values": [{"compound": "CCCn1cnc2c(oc3ccccc32)c1=O", "activity change, negative = inhibition": "-0.695% (inactive)"}, {"compound": "Cc1nn(C)cc1S(=O)(=O)Nc1ccc(C(F)(F)F)cc1", "activity change, negative = inhibition": "-0.107% (inactive)"}, {"compound": "Cc1ccc(S(=O)(=O)Nc2ccc3c(c2)C(=O)N([C@@H](C)CO)C[C@@H](C)[C@@H](CN(C)CC2CC2)OCCCC[C@@H](C)O3)cc1", "activity change, negative = inhibition": "-4.32% (inactive)"}, {"compound": "Cc1ccc(S(=O)(=O)n2cccc2C)cc1", "activity change, negative = inhibition": "0.742% (inactive)"}, {"compound": "O=C(CN1C(=O)CCS(=O)(=O)c2ccccc21)Nc1ccc(F)cc1", "activity change, negative = inhibition": "-4.04% (inactive)"}, {"compound": "Cc1cc(Cl)nc(-n2nc(C)cc2C)n1", "activity change, negative = inhibition": "1.74% (inactive)"}, {"compound": "Cn1c(CC(=O)NNC(=O)c2ccc(F)cc2F)nc2ccccc21", "activity change, negative = inhibition": "-2.58% (inactive)"}, {"compound": "COc1cccc(CNC(=O)C2CCCN(S(=O)(=O)c3ccc4c(c3)C(C)(C)C(=O)N4C)C2)c1", "note": "(stereo not given)", "activity change, negative = inhibition": "-4.47% (inactive)"}, {"compound": "COc1ccc2[nH]c3c(c2c1)CCN1C(=O)N([C@@H](C)C(=O)NCc2ccccc2)C(=O)[C@]31C", "activity change, negative = inhibition": "8.69% (inactive)"}, {"compound": "C[C@H](NC(=O)C[C@@H]1C[C@@H]2c3cc(NC(=O)Nc4ccc(C(F)(F)F)cc4)ccc3O[C@@H]2[C@@H](CO)O1)c1ccccc1", "activity change, negative = inhibition": "0.731% (inactive)"}, {"compound": "CC1(C(=O)Nc2cnc3ccccc3c2)CCN1Cc1cc2ccccc2o1", "note": "(stereo not given)", "activity change, negative = inhibition": "5.98% (inactive)"}, {"compound": "O=C(c1ccncc1)N1C[C@@H]2[C@H](c3ccccc31)[C@@H](CO)N2C(=O)CN1CCOCC1", "activity change, negative = inhibition": "0.53% (inactive)"}, {"compound": "CSc1cccc(NS(=O)(=O)c2ccc(-c3coc(C)n3)cc2)c1", "activity change, negative = inhibition": "1.05% (inactive)"}, {"compound": "CC(C)(O)C#Cc1ccc([C@H]2[C@H](CO)N3CCCCN(C(=O)c4ccc(F)cc4)C[C@@H]23)cc1", "activity change, negative = inhibition": "16.9% (inactive)"}, {"compound": "CC(OC(=O)C1=COCCO1)C(=O)Nc1ncc(Cl)cc1Cl", "note": "(stereo not given)", "activity change, negative = inhibition": "0.629% (inactive)"}]}]}
